Source: ChEMBL document CHEMBL1961873, “Compounds: GSK PKIS; Assays: Nanosyn kinase panel” (2012)
Values joined by “and” are separate entries in the source; they are usually repeats but may differ in a detail not shown here. Identical values can stand only once.

Assays:
[1] = biological target: High affinity nerve growth factor receptor (Homo sapiens) (UniProt P04629); details: at 1 µM;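 note: each value is the mean percent inhibition of TRKA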
[2] = biological target: BDNF/NT-3 growth factors receptor (Homo sapiens) (UniProt Q16620); details: at 0.1 µM
[3] = biological target: BDNF/NT-3 growth factors receptor (Homo sapiens) (UniProt Q16620); details: at 1 µM
[4] = biological target: NT-3 growth factor receptor (Homo sapiens) (UniProt Q16288); details: at 0.1 µM
[5] = biological target: NT-3 growth factor receptor (Homo sapiens) (UniProt Q16288); details: at 1 µM
[6] = biological target: T1, Tyrosine-protein kinase TXK (Homo sapiens) (UniProt P42681); details: at 0.1 µM
T1 sequence (whole entry): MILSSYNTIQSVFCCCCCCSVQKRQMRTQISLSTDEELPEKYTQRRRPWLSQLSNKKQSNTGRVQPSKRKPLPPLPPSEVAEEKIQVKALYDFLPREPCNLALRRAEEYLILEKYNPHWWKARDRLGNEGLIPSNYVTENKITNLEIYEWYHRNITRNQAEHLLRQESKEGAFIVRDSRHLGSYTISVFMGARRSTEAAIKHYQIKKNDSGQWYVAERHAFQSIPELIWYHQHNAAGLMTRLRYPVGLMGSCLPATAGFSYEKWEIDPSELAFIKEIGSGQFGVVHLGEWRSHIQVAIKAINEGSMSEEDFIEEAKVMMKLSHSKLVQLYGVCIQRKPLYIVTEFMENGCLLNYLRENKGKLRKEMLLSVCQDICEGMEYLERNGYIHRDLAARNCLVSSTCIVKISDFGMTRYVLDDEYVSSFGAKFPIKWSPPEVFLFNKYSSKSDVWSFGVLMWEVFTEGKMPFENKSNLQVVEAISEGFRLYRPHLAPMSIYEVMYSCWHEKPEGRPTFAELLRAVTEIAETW

[7] = biological target: T1, Tyrosine-protein kinase TXK (Homo sapiens); details: at 1 µM
[8] = biological target: Non-receptor tyrosine-protein kinase TYK2 (Homo sapiens) (UniProt P29597); details: at 0.1 µM;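 note: each value is a mean of the inhibition readings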
[9] = biological target: T2, Dual specificity protein kinase TTK (Homo sapiens) (UniProt P33981); details: at 1 µM;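 note: reported figures are mean TTK inhibition at 1 µM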
T2 sequence (whole entry): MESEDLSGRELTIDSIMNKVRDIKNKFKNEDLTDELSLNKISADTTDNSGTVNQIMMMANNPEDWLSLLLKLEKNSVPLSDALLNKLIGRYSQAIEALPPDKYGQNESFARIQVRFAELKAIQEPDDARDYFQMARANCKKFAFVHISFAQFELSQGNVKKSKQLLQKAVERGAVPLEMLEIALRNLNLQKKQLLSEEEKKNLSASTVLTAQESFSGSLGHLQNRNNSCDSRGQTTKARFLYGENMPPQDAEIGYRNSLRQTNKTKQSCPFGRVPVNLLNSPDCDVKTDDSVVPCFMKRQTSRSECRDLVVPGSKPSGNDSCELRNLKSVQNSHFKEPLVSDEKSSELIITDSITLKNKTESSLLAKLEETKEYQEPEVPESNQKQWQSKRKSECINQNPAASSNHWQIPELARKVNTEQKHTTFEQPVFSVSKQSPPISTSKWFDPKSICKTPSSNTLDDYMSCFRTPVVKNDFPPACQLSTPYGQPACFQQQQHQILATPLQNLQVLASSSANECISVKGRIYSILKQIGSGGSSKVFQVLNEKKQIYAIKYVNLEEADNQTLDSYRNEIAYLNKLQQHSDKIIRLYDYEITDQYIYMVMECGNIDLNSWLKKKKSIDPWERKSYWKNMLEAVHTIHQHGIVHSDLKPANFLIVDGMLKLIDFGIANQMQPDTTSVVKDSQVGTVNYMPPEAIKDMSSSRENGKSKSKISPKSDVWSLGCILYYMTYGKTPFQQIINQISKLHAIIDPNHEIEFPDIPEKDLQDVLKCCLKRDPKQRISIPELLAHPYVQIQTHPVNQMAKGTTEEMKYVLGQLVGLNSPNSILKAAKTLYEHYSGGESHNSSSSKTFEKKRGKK

[10] = biological target: T3, Aurora kinase A (Homo sapiens) (UniProt O14965); details: at 0.1 µM
T3 sequence (whole entry): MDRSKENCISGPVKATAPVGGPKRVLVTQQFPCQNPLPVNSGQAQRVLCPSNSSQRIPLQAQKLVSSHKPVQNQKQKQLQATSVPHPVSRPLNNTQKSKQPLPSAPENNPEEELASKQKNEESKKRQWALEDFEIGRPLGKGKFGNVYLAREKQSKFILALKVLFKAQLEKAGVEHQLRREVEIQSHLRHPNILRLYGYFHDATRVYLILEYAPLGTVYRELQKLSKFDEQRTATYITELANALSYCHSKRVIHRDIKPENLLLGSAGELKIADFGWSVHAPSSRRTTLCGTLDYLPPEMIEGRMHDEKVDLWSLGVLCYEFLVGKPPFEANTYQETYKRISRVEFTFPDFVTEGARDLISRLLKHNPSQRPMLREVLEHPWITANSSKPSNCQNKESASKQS

[11] = biological target: T3, Aurora kinase A (Homo sapiens); details: at 1 µM
[12] = biological target: Aurora kinase B (Homo sapiens) (UniProt Q96GD4); details: at 0.1 µM
[13] = biological target: Aurora kinase B (Homo sapiens) (UniProt Q96GD4); details: at 1 µM
[14] = biological target: T4, Aurora kinase C (Homo sapiens) (UniProt Q9UQB9); details: at 0.1 µM
T4 sequence (whole entry): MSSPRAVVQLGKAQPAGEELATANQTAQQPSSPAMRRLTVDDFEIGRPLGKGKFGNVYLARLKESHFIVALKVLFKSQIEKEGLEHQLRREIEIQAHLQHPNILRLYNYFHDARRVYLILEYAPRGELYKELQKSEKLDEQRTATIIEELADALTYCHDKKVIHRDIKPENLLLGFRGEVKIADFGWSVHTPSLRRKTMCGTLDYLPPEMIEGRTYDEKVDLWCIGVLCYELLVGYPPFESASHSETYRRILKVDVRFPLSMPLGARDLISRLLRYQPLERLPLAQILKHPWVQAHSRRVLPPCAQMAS

[15] = biological target: T4, Aurora kinase C (Homo sapiens); details: at 1 µM
[16] = biological target: Serine/threonine-protein kinase 10 (Homo sapiens) (UniProt O94804); details: at 0.1 µM
[17] = biological target: Serine/threonine-protein kinase 10 (Homo sapiens) (UniProt O94804); details: at 1 µM
[18] = biological target: T5, Mitogen-activated protein kinase kinase kinase kinase 2 (Homo sapiens) (UniProt Q12851); details: at 0.1 µM
T5 sequence (whole entry): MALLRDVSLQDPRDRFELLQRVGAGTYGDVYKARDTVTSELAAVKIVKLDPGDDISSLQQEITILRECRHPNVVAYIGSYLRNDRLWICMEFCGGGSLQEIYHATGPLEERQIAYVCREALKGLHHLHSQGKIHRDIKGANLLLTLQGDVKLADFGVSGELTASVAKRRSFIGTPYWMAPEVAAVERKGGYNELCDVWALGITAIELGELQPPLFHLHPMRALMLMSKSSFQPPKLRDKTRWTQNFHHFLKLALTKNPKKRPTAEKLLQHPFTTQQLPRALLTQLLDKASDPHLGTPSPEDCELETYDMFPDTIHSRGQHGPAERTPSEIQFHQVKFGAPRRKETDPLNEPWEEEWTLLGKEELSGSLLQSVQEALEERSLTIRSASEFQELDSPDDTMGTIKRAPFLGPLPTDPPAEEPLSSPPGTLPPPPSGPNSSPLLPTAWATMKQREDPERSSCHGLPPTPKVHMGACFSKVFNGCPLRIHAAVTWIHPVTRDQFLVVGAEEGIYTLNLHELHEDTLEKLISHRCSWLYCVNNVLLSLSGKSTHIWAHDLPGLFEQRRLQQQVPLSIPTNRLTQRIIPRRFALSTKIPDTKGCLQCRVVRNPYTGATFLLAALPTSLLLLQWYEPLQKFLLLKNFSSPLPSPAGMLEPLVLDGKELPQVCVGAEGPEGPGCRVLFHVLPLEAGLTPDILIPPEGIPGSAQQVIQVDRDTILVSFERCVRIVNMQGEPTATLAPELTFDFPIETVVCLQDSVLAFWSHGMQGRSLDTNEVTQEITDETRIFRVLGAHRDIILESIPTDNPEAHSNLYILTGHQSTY

[19] = biological target: T5, Mitogen-activated protein kinase kinase kinase kinase 2 (Homo sapiens); details: at 1 µM
[20] = biological target: Mitogen-activated protein kinase kinase kinase kinase 4 (Homo sapiens) (UniProt O95819); details: at 0.1 µM
Chain of Mitogen-activated protein kinase kinase kinase kinase 4 (Homo sapiens) (O95819 2-1239 limits assumed): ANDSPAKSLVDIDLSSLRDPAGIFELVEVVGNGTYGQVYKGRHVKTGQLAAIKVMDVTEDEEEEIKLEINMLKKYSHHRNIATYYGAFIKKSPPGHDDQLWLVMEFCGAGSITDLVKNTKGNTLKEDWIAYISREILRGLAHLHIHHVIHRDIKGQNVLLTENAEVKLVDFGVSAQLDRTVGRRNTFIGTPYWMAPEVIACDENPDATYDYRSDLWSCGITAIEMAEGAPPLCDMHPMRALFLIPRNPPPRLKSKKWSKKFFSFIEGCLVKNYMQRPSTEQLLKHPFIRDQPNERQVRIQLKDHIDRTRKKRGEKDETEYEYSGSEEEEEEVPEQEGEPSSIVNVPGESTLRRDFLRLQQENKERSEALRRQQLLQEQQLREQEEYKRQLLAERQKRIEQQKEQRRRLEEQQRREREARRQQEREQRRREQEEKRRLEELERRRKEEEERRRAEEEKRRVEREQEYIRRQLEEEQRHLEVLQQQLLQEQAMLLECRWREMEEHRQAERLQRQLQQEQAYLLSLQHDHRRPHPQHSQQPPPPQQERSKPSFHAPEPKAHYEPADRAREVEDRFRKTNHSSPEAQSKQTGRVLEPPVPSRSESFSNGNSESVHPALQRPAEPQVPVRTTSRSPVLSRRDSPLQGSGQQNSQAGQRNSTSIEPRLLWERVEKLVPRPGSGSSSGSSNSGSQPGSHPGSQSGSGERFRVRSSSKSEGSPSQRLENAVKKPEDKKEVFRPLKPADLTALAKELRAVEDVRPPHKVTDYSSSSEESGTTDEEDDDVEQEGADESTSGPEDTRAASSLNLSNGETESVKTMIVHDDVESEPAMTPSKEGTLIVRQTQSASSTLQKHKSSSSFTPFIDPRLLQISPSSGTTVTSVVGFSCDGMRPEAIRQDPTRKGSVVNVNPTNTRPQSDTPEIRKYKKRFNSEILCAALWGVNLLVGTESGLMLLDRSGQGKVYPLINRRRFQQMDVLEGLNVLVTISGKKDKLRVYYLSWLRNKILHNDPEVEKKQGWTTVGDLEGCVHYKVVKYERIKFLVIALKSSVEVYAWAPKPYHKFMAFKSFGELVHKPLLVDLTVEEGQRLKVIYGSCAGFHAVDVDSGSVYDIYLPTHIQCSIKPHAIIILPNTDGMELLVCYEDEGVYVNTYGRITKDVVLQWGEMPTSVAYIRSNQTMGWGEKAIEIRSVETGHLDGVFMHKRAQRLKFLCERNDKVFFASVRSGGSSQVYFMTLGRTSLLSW

Chain of Serine/threonine-protein kinase 10 (Homo sapiens) (O94804 whole entry, looked up): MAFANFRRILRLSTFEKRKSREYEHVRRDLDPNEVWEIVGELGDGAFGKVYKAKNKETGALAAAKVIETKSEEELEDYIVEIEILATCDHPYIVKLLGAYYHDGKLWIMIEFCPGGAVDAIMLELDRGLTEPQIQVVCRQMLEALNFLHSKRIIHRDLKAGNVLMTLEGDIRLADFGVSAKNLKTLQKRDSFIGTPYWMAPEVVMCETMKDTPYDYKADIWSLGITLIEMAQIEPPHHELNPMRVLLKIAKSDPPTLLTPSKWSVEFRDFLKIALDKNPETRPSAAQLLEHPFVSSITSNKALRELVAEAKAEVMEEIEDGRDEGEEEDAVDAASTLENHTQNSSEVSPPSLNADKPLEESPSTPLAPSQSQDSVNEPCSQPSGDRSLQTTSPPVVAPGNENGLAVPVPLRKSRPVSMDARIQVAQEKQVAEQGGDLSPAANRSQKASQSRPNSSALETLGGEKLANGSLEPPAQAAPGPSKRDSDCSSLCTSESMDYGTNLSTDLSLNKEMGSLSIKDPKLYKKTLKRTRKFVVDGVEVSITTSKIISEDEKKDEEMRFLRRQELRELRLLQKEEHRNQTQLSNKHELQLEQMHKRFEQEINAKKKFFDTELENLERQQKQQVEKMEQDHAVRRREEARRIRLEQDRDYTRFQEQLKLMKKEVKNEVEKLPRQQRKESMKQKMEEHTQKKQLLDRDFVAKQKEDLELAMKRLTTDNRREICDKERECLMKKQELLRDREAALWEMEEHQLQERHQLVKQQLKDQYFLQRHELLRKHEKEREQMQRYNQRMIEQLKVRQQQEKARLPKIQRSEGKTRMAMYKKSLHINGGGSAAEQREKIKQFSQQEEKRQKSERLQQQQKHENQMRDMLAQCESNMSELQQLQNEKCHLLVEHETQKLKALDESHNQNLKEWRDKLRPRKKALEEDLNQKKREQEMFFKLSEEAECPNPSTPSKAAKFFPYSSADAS
Chain of High affinity nerve growth factor receptor (Homo sapiens) (P04629 33-796 limits assumed): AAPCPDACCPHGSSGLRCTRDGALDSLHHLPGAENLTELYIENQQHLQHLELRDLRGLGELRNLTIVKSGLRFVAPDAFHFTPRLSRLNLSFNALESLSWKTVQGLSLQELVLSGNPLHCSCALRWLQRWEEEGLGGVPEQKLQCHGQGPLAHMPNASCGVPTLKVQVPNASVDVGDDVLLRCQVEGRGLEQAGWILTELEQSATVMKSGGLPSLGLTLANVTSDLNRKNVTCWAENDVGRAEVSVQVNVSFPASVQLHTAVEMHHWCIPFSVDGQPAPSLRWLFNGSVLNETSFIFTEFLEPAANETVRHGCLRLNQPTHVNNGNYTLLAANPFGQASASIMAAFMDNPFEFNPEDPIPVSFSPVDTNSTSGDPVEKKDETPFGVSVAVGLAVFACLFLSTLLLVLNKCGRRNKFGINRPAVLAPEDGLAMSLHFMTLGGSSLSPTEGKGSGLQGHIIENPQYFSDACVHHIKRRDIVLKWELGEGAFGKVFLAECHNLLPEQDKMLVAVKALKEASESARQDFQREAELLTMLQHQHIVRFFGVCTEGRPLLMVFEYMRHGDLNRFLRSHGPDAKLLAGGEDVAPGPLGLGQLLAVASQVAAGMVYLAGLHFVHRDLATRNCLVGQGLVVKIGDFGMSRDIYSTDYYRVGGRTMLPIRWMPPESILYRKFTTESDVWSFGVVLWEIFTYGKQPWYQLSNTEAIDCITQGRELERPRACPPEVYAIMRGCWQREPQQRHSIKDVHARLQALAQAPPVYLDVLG
Chain of NT-3 growth factor receptor (Homo sapiens) (Q16288 32-839 limits assumed): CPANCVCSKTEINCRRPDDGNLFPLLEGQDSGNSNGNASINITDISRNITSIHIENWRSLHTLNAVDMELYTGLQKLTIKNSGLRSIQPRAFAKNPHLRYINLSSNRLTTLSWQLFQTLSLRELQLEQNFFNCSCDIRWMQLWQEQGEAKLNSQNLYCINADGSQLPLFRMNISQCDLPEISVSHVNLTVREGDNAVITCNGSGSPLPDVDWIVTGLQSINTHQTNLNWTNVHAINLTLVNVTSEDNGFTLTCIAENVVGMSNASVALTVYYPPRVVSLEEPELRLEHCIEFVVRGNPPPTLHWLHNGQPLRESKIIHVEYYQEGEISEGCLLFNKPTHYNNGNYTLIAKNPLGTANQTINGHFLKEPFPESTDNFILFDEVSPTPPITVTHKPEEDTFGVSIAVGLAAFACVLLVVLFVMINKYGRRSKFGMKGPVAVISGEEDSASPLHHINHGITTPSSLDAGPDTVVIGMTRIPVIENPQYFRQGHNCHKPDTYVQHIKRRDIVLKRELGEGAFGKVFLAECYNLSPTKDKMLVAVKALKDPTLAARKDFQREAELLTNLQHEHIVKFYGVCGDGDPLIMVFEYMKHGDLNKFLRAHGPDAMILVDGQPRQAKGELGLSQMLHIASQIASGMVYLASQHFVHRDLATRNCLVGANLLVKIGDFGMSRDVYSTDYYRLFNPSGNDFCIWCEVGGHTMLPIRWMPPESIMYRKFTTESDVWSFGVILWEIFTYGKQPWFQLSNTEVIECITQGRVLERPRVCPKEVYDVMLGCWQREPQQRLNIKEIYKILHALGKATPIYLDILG
Chain of Non-receptor tyrosine-protein kinase TYK2 (Homo sapiens) (P29597 whole entry): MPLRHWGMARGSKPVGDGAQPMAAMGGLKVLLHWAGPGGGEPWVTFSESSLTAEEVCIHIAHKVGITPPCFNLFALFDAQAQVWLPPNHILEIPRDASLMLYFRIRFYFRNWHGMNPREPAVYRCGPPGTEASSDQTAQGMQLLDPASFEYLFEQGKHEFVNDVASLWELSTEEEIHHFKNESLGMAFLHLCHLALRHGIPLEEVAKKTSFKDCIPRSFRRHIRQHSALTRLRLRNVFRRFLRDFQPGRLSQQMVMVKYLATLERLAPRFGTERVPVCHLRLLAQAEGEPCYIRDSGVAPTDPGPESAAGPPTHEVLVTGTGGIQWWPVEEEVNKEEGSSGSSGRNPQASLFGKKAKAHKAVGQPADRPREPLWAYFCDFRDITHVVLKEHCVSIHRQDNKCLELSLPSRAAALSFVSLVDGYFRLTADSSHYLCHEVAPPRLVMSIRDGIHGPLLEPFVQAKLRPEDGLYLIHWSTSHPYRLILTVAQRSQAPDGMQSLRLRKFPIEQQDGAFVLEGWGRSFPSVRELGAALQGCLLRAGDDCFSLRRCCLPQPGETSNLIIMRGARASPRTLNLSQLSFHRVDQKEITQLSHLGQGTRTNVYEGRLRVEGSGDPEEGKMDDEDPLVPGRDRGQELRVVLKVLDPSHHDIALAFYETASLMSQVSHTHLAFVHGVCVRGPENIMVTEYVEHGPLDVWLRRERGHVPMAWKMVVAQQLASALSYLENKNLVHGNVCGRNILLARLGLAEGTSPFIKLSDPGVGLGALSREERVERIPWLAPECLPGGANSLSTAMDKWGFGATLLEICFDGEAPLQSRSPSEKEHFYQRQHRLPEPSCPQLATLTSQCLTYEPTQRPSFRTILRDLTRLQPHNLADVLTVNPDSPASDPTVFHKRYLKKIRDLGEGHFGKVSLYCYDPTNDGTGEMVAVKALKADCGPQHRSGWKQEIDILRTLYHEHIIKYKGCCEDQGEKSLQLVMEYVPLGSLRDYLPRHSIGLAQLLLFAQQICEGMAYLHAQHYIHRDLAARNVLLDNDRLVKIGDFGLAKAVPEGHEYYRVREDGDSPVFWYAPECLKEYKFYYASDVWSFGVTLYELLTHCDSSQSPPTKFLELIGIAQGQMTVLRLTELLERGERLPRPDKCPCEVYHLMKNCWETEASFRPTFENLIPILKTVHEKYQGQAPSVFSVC

SMILES	inhibition [1]	inhibition [2]	inhibition [3]	inhibition [4]	inhibition [5]	inhibition [6]	inhibition [7]	inhibition [8]	inhibition [9]	inhibition [10]	inhibition [11]	inhibition [12]	inhibition [13]	inhibition [14]	inhibition [15]	inhibition [16]	inhibition [17]	inhibition [18]	inhibition [19]	inhibition [20]
c1cnn2ncc(-c3ccnc(NCCCN4CCOCC4)n3)c2c1	1.75%	3.17%	1.35%	3.48%	2.63%	1.71%	-0.63%	-5.16%	8.22%	2.65%	8.82%	2.38%	5.43%	-0.51%	1.86%	4.84%	1.98%	-0.2%	1.94%	4.7%
CN(C)CCNC(=O)Nc1ccc(N(C)c2ccnc(Nc3ccc(CS(C)(=O)=O)cc3)n2)cc1	7.1%	2.82%	9.09%	4.45%	11.9%	8.39%	34.3%	-2.14%	11.4%	13.7%	79%	21.6%	69.1%	21.9%	94.5%	7.91%	36.7%	0.59%	2.02%	4.07%
CN1CCC(n2cnc(-c3ccc(F)cc3)c2-c2ccnc(NCCO)n2)CC1	2.02%	2.35%	6.67%	4.76%	5.91%	2.5%	2.52%	-3.21%	2.05%	1.7%	9.26%	4.23%	4.96%	1.22%	-3.16%	4.56%	8.57%	1.01%	1.59%	7.52%
CNC(=O)c1sc(-n2cnc3cc(OC)c(OC)cc32)cc1OCc1ccccc1C(F)(F)F	4.9%	1.8%	4.02%	3.06%	6.32%	5.54%	11.5%	-2.35%	7.09%	3.14%	4.37%	6.28%	16.6%	5.07%	20.8%	10.4%	31.6%	3.26%	7.14%	8.53%
CCS(=O)(=O)c1ccc(OC)c(Nc2ncc(-c3cccc(C(C)=O)c3)o2)c1	9.16%	4.28%	20.5%	4.38%	29.4%	13%	50.5%	-3.16%	8.55%	2.45%	15.3%	3.08%	6.28%	4.6%	-0.45%	6.16%	9.95%	-0.26%	3.22%	3.37%
Fc1ccc(Nc2nccc(-c3c(-c4ccc(C(F)(F)F)cc4)nn4ncccc34)n2)cc1F	1.59%	2.27%	2.56%	3.55%	2.83%	2.95%	4.27%	-3.95%	8.25%	3.59%	14.1%	4.71%	4.62%	2.92%	12.9%	3.37%	0.68%	0.94%	1.77%	5.44%
Nc1nonc1-c1nc2cnccc2n1C1CC1	0.83% and 3.35%	1.21% and 3.09%	3.17% and -0.36%	2.17% and 1.89%	3.84% and 1.11%	4.13% and -0.96%	5.76% and -3.04%	-4.88% and 0.09%	5.15% and -6.34%	3.77% and -2.63%	10.7% and -0.07%	5.82% and -0.78%	11.3% and 1.86%	4.22% and -3.73%	11.6% and -0.49%	7.02% and 3.14%	15.1% and 14.1%	3.53% and 3.38%	14.3% and 12.8%	11.1% and 7.77%
